FMDV inh: High Throughput Screening for Foot and Mouth Disease Virus Antivirals; FMDV antiviral cell-based qHTS; 1.2% of 410,000 active; AID 1159524, 2015; Potency, µM (highest dose often 57.9 µM), for inactives: at the top dose activity change, negative = inhibition, usual class: inhibitors; calls by dose curve; tested in HEK293T cells; also: read-out not given here; potency is read from the fitted curve at half-maximal effect; nearly all actives have a fitted effect of over 45% in size
HCMV antiviral: qHTS Assay for inhibitors of the human cytomegalovirus (HCMV). activity change, negative = inhibition, % at 57.5 µM. 4.5% of 410,000 active. HFF cells, HCMV-luciferase reporter, 72 h; stronger effect = lower value; in the data active = activity change below about -60%; inconclusive = no clear call, values can overlap the other calls; inactive = above about -39%
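HFF cells seeded 16 h at 37C, treated with compounds, infected with luciferase-reporter HCMV at MOI 1 PFU/cell; luciferase read at 72 h post infection, normalized to buffer-only and Salinomycin controls.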
HCV inh: qHTS Assay for Inhibitors of Hepatitis C Virus (HCV); Huh7.5.1 HCVcc-Cre infection, luciferase reporter, 44 h; Potency, µM (top dose mostly 41.8 µM), without a hit: at the highest dose activity change, negative = inhibition, most hits filed as inhibitors; 3.4% of 340,000 active; AID 651820, 2012; active = well fitted inhibition curve with a large enough effect; inconclusive = small, poorly fitted or top-dose-only effect, or another doubt; inactive = no such curve, though single readings can be large or run the other way; also: potency is read from the fitted curve at half-maximal effect
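Cells seeded at 1,000/well and cultured 4 h, then compounds added followed by HCVcc-Cre virus (~0.5 moi). After 44 h further culture, luciferase substrate was added, plates held 15 min at room temperature, and luminescence read for 15 sec.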
Vaccinia mCherry: qHTS for Stage-Specific Inhibitors of Vaccinia Orthopoxvirus: mCherry Reporter Primary qHTS | AID 720579, 2013 | 0.63% of 310,000 active | Vaccinia virus mCherry reporter infection, fluorescence | Potency, µM (doses to about 36.5 µM), for inactives: at the top dose activity change, negative = inhibition, hits mostly inhibitors; calls by dose curve; tested in A549 cells; also: potency is read from the fitted curve at half-maximal effect; nearly all actives have a fitted effect of over 35% in size
Vaccinia Venus: qHTS for Stage-Specific Inhibitors of Vaccinia Orthopoxvirus: Venus Reporter Primary qHTS | Vaccinia virus Venus reporter expression, fluorescence | Potency, µM (series often up to 36.5 µM), without a hit: at the highest dose activity change, negative = inhibition, actives largely listed as inhibitors | AID 720580, 2013 | 0.46% of 330,000 active; calls by dose curve; tested in A549 cells; also: potency is read from the fitted curve at half-maximal effect; nearly all actives have a fitted effect of over 30% in size
Active calls of the source: *; i = inactive; ? = inconclusive; . = no result given; [ ] = dose if it differs, or a comment. Hits are enriched below; roughly 7.3% of the tested compounds scored in any of these assays. % is scaled to controls: 0 for no effect and ±100 for the full control effect.

SMILES	FMDV inh	HCMV antiviral	HCV inh	Vaccinia mCherry	Vaccinia Venus
Cc1ccc(CN2CC=CS2(=O)=O)cc1	.	-22	.	.	.
Cn1cc([N+](=O)[O-])c(C(=O)Nc2ccc(-c3nc4ccccc4[nH]3)cc2)n1	43%	-73*	-3%	?	?
Cc1cc(Cl)ccc1NC(=S)NCCc1ccc(Cl)cc1	15%	-83*	?	?	-21%
Cc1cc(N2CCOCC2)nc(SCC(=O)c2ccc(Cl)cc2)n1	?	-21	-24%	.	?
O=C(c1ccccc1NS(=O)(=O)c1cccc([N+](=O)[O-])c1)N1CCCC1	5%	-79*	.	-7%	-17%
CCN(CC)CCN(C(=O)c1ccco1)c1nc2c(C)c(C)ccc2s1	-22%	?	.	-23%	-15%
COc1cc(=O)n2c(c1C(=O)N(C)Cc1nccs1)CCN(Cc1cc(C)cc(C)c1)CC2	-16%	.	.	-19%	-8%
COc1ccc(Cl)cc1NC(=O)c1cc(S(=O)(=O)N2CCCC2)cn1C	-1%	18	11µM*	10%	-3%
COc1cc(-c2nnc(CSc3nnc(Nc4ccc(Oc5ccccc5)cc4)s3)o2)cc(OC)c1OC	-11%	?	5.6µM*	?	-26%
O=C(C1CCCN(S(=O)(=O)c2cccc3nsnc23)C1)N1CC=C(c2ccccc2)CC1 (stereo unspecified)	20µM*	-61*	13µM*	?	?
CCn1c(=O)c(C(=O)Nc2ccc(C(C)=O)cc2)nc2ccccc21	35%	6	.	-1%	7%
FC(F)(F)c1cccc(-c2nc3c(NCCc4ccccn4)nccc3[nH]2)c1	.	-3	.	.	.
O=C(Nc1cccc(-c2cn3ccsc3n2)c1)c1ccccc1	-9%	17	25µM*	.	6%
CCC(=O)C1=C(c2ccc(F)cc2)N(C(=O)CC)n2cnnc2S1	-6%	-82*	.	-13%[7.34 µM]	-4%[7.34 µM]
O=C(CCNC(=O)c1ccc([N+](=O)[O-])cc1)NCc1ccco1	-18%	-72*	16%	.	.
COc1cc2cc(CN(CCc3cccc(C)c3)C(=S)NCCCN(C)C)c(=O)[nH]c2cc1OC	-19%	-90*	?	i	-26%
CCN(CC)Cc1c(O)ccc2c([N+](=O)[O-])c(C)n(-c3ccc(OC)cc3)c12	-21%	-96*	?	.	-18%
COc1cccc(N2CCN(C(=O)c3ccc(C)c(NC(=O)c4nsc5ccccc45)c3)CC2)c1	?	15	.	-12%	-15%
Cc1ccc(NC(=O)COc2cccc(Oc3ccccc3)c2)cc1S(=O)(=O)N1CCOCC1	-29%	-17	3.2µM*	?	-19%
COc1oc(=O)c2cc(N)ccc2c1Cl	0%	.	.	.	.
O=C(NCc1ccc2c(c1)OCO2)Nc1ccc([N+](=O)[O-])cc1	1%	-61*	?	-6%	-11%
CCCOc1ccc(CNC(=S)Nc2ccccc2)cc1Cl	-5%	-3	16µM*	i	-21%
O=C(CCCOc1ccccc1)Nc1cccnc1	11%	-34	7%	-1%	-6%
CCOc1cc(CNC(=O)c2ccc(Cn3c(=O)c4cccn4c4cccnc43)cc2)ccc1OC	-13%	-27	.	-13%	-17%
COc1ccc(C(=O)NCC(c2ccc3c(c2)OCO3)N2CCN(c3ccccc3F)CC2)cc1 (stereo unspecified)	-9%	-6	.	-17%	-18%
SMILES	FMDV inh	HCMV antiviral	HCV inh	Vaccinia mCherry	Vaccinia Venus
COC(=O)c1ccc(Nc2nccc3[nH]c(-c4cccc(C(F)(F)F)c4)cc23)cc1	.	4	.	.	.
COc1ccc(CCNCc2c(C(=O)O)c(C)n(Cc3c(F)cccc3Cl)c2C)cc1OC	-6%	-2	.	4%	4%
O=C(c1ccc(NS(=O)(=O)c2cccc([N+](=O)[O-])c2)cc1)N1CCCCCC1	-15%	-2	?	-1%	-5%
COc1ccc(-c2nsc(SCC(=O)NCC3CCCO3)n2)cc1 (stereo unspecified)	-7%	-77*	-24%	i	-13%
Cc1ccc([C@@H]2CC(=O)[C@@H]3CN(S(=O)(=O)c4ccccc4C)[C@H](c4ccc(Cl)cc4)C[C@@H]3N2S(=O)(=O)c2ccc(C)cc2)cc1	?	-94*	.	-22%	-29%
CCC(CO)Oc1cc(NCc2ccc(C(F)(F)F)cc2)c2ncn(C(C)C)c2c1 (stereo unspecified)	-21%	-28	11µM*	-26%	-22%
NC(=O)CC(NC(=O)c1ccccc1)c1ccc(NCc2ccc(F)cc2)c([N+](=O)[O-])c1 (stereo unspecified)	-27%	6	-22%	?	-17%
CCCCc1ccc(Nc2ncnc3nc[nH]c23)cc1	19%	25	6%	10µM*	-29%
CCCNS(=O)(=O)c1cccn1-c1ncc(C(F)(F)F)cc1Cl	12%	7	7%	-15%	-13%
Clc1ccc2c(c1)C(c1ccccc1Cl)=NCc1nnc(Br)n1-2	-19%	-34	0%	13µM*	?
Cc1ccccc1Nc1nc(N)nc(CCl)n1	11%	-101*	1.3µM*	?	?
CC(C)=CC(=O)N1CCC(N2CCC(C(=O)N3CCOCC3)CC2)CC1	0%	-28	16%	.	.
CCOC(=O)c1nnc2c(-c3ccc(Cl)cc3)c(C)nn2c1C	-5%	-3	.	-11%	-11%
COc1ccc(S(=O)(=O)NCc2ccncc2)cc1OC	19%	-65*	?	.	.
O=C(CCN1C(=O)/C(=C\c2cccs2)SC1=S)Nc1ccccn1	-7%	-37	?	7%	22%
C=CCn1c(Cc2ccccc2)nnc1SCc1nc2ccccc2c(=O)[nH]1	13%	-20	-14%	-17%	-17%
Cc1ccc2c(=O)cc(C(=O)Nc3c(C(=O)c4ccccc4)oc4ccccc34)oc2c1C	-7%	4	.	-7%	-7%
COC(=O)/C=C/c1cccc(N(Cc2ccc(-c3ccc(N(C)C)cc3)cc2)C(=O)C2CCCCC2)c1	-5%	.	.	.	.
C/C(=N\NC(=O)C1CCCN(S(=O)(=O)c2ccccc2)C1)c1ccccn1 (stereo unspecified)	?	-93*	?	?	?
CCCNC(=O)c1c(NC(=O)c2ccccc2F)sc2c1CCCCC2	3%	-6	.	-9%	-3%
CCOC(=O)c1c(NC(=O)c2ccc(S(=O)(=O)N(C)C)cc2)sc2c1CCN(C)C2	-4%	?	.	i	?
COc1ccc(S(=O)(=O)Nc2ccccc2C(F)(F)F)cc1	8%	28	15%	.	.
O=C(/C=C/c1ccco1)NC(=S)Nc1cccc(-c2nc3ccccc3s2)c1	-6%	57	10µM*	-23%	?
CCn1cc(C(=O)NCCN(CC(C)C)CC(C)C)c(=O)c2cc(S(=O)(=O)N(C)C3CCCCC3)ccc21	-1%	12	.	-9%	0%
COc1ccc([C@@H]2[C@H](C(=O)N3CCCC3)CC(=O)N2C(=O)c2ccccc2)cc1	.	-4	.	.	.

Assay outcomes as filed in PubChem BioAssay.
